{"source": "PubChem BioAssay AID793", "about": "(The Scripps Research Institute Molecular Screening Center, 2007)", "note": "Values joined by “and” are separate entries in the source; they are usually repeats but may differ in a detail not shown here. Identical values can stand only once. About 1,400 (1%) of roughly 140,000 compounds were called active. No stated cut-off is given here; in the data, active means inhibition above about 17%; inactive means the rest. The entries come from a sample that favours actives as a whole. The source holds several records for some structures; these can differ, active in one and inactive in another.", "data": [{"molecular_target": "Neuropeptide Y receptor type 2 (Homo sapiens) (UniProt P49146)", "sequence (P49146 whole entry, looked up)": "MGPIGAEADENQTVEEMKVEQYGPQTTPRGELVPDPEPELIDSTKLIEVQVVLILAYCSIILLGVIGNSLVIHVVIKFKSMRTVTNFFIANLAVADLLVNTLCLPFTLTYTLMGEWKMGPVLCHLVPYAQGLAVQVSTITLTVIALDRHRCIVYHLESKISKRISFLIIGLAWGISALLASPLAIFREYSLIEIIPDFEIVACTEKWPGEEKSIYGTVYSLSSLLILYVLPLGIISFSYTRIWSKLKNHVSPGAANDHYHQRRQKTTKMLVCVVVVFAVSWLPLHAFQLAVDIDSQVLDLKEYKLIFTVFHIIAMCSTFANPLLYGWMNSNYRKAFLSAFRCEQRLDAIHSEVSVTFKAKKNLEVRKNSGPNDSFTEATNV", "experiment": "NPY-Y2 receptor antagonists, primary screen, cell-based (AID 793);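 further: 0% = vehicle with agonist challenge and 100% = reference antagonist with challenge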", "details": "NPY-Y2 expressing cells, antagonist mode; at 2.7 µM; stronger effect = higher value", "values": [{"smiles": "O=C(CSc1nc2ccccc2o1)N1c2ccccc2Sc2ccc(Cl)cc21", "inhibition": "6.15% (inactive)"}, {"smiles": "O=C(CNC(c1ccccc1)c1ccccc1)Nc1ccc(F)cc1", "inhibition": "7.16% (inactive)"}, {"smiles": "CCCc1cc(=O)[nH]c(SCc2cc(=O)oc3c(C)c(C)ccc23)n1", "inhibition": "6.69% (inactive)"}, {"smiles": "COc1ccccc1N1CCN(CC(=O)NC(=O)NCc2ccco2)CC1", "inhibition": "2.56% (inactive)"}, {"smiles": "COc1ccc(/C=N/N=C/c2c[nH]c(=O)c(C#N)c2Nc2ccccc2)cc1", "inhibition": "3.81% (inactive)"}, {"smiles": "Cc1ccc(S(=O)(=O)c2ccc(Cl)cc2)cc1S(=O)(=O)NC(C(=O)O)C(C)C", "note": "(centres undefined)", "inhibition": "-0.6% (inactive)"}, {"smiles": "Cn1c(=N)n(CC(O)c2ccccc2)c2ccccc21", "note": "(centres undefined)", "inhibition": "6.24% (inactive)"}, {"smiles": "Cc1ccc(C)c2[nH]c(=O)c(CCNC(=O)c3cccs3)cc12", "inhibition": "2.37% (inactive)"}, {"smiles": "CN(Cc1ccccc1)Cc1ccccc1F", "inhibition": "1.28% (inactive)"}, {"smiles": "Cc1cccc2cc(CN(Cc3ccc4c(c3)OCO4)Cc3nnnn3C3CCCC3)c(=O)[nH]c12", "inhibition": "-0.14% (inactive)"}, {"smiles": "Cc1nnc(NC(=O)/C=C/c2ccco2)s1", "inhibition": "10.7% (inactive)"}, {"smiles": "O=C(Nc1ccccc1)OCc1cn(-c2ccc(Cl)cc2)nn1", "inhibition": "12% (inactive)"}, {"smiles": "COc1ccc(-c2oc3ncn(Cc4ccco4)c(=N)c3c2-c2ccc(OC)cc2)cc1", "inhibition": "18.1% (active)"}, {"smiles": "COCCCNCCOCCOc1ccc(Cl)cc1Br", "inhibition": "3.88% (inactive)"}, {"smiles": "O=C(Cn1nc(CNc2ccc(Cl)cc2)[n+]2c1CCCCC2)c1ccc(Cl)cc1", "inhibition": "0.53% (inactive)"}, {"smiles": "COc1ccc(CCNC(=O)CSc2nc(-c3ccc(OC)c(OC)c3)ccc2C#N)cc1", "inhibition": "4.73% (inactive)"}, {"smiles": "O=S(=O)(NCCSc1ccccn1)c1ccc(Cl)cc1", "inhibition": "6% (inactive)"}, {"smiles": "O=C(COC(=O)c1cc([N+](=O)[O-])ccc1NCc1ccccc1)NC1CCCCC1", "inhibition": "5.74% (inactive)"}, {"smiles": "CCC(c1nnnn1C1CCCC1)N(Cc1cccs1)Cc1cc2cccc(C)c2[nH]c1=O", "note": "(centres undefined)", "inhibition": "18% (active)"}, {"smiles": "CCCC/S(C)=N/S(=O)(=O)c1ccc(C)cc1", "note": "(centres undefined)", "inhibition": "1.98% (inactive)"}, {"smiles": "Cc1cc(C)nc(-n2ncc3c2CC(c2ccc(C(C)C)cc2)CC3=O)n1", "note": "(centres undefined)", "inhibition": "24.9% (active)"}, {"smiles": "O=C1CC(c2cccc(Cl)c2)CC(O)=C1C=Nc1ccccc1", "note": "(centres undefined)", "inhibition": "18.4% (active)"}, {"smiles": "O=C(NCc1cccnc1)c1ccc(CS(=O)(=O)c2ccc(Br)cc2)o1", "inhibition": "-0.12% (inactive)"}, {"smiles": "N=c1n(CCc2ccccc2)c2ccccc2n1Cc1ccccc1F", "inhibition": "23.1% (active)"}, {"smiles": "S=C(NCC1COc2ccccc2O1)Nc1ccc(Br)cc1", "note": "(centres undefined)", "inhibition": "6.55% (inactive)"}, {"smiles": "O=C(C(=O)N1CCc2ccccc2C1)N1CCc2ccccc2C1", "inhibition": "-0.59% (inactive)"}, {"smiles": "Cn1c(=O)c2c(nc(SCC(=O)Nc3ccccc3N3CCCCC3)n2C)n(C)c1=O", "inhibition": "3.41% (inactive)"}, {"smiles": "Cc1ccc(N/N=C2\\COC(C)(C)CC2=O)cc1", "inhibition": "1.13% (inactive)"}, {"smiles": "CCOc1ccccc1NC(=O)CCc1ccc(C)o1", "inhibition": "1.25% (inactive)"}, {"smiles": "Cc1nc2ccccc2cc1C(=O)N/N=C/c1ccc([N+](=O)[O-])cc1", "inhibition": "-0.48% (inactive)"}, {"smiles": "O=C(N/N=C/c1ccc(Br)o1)c1cncc(Br)c1", "inhibition": "0.35% (inactive)"}, {"smiles": "O=S(=O)(O)c1nc2ccccc2n1Cc1ccc(Cl)cc1", "inhibition": "3% (inactive)"}, {"smiles": "CC1CCCN(CCOCCOc2ccccc2-c2ccccc2)C1", "note": "(centres undefined)", "inhibition": "10.5% (inactive)"}, {"smiles": "COc1ccc(C(CC(=O)O)NC(=O)Cc2ccccc2)cc1", "note": "(centres undefined)", "inhibition": "0.31% (inactive)"}, {"smiles": "CCOc1ccc(S(=O)(=O)NCC2CCCO2)cc1", "note": "(centres undefined)", "inhibition": "2.22% (inactive)"}, {"smiles": "COc1cc(OC)c(NC(=O)c2ccc(Br)o2)cc1Cl", "inhibition": "-1.32% (inactive)"}, {"smiles": "N#Cc1c(NC(=O)CCCN2C(=O)c3ccccc3C2=O)oc(-c2ccccc2)c1-c1ccccc1", "inhibition": "20.4% (active)"}, {"smiles": "COCCn1c(-c2ccc(OC)c(OC)c2)nc2ccccc21", "inhibition": "1.52% (inactive)"}, {"smiles": "Cc1nc(SCc2ccc(F)cc2)c([N+](=O)[O-])[nH]1", "inhibition": "6.36% (inactive)"}, {"smiles": "c1cncc(-c2nnc3n2C2(CCCCC2)Cc2ccccc2-3)c1", "inhibition": "1.77% (inactive)"}, {"smiles": "CCCC(=O)C1CCN(Cc2ccccc2)CC1", "inhibition": "0.89% (inactive)"}, {"smiles": "COc1ccc(-c2nc3ccccc3n2CCC(C)C)cc1OC", "inhibition": "19.5% (active)"}, {"smiles": "Cc1ccc(C(=O)C[n+]2cc(-c3ccccc3)n3c2CCCCC3)cc1", "inhibition": "13.7% (inactive) and 24.1% (active)"}, {"smiles": "CC(C)n1c(C(O)c2ccccc2)nc2ccccc21", "note": "(centres undefined)", "inhibition": "1.4% (inactive)"}, {"smiles": "O=C(CCCCCNC(=O)c1ccccc1)N/N=C/c1ccccc1", "inhibition": "-0.13% (inactive)"}, {"smiles": "CCc1cccc(NC(=O)CCC(=O)O)c1", "inhibition": "1.58% (inactive)"}, {"smiles": "CNC(=S)N/N=C/c1ccc(OCc2ccccc2)c(Br)c1", "inhibition": "6.18% (inactive)"}, {"smiles": "O=C(CC(O)(C(F)(F)F)C(F)(F)F)Nc1ccc(Cl)c(Cl)c1", "inhibition": "24.4% (active)"}, {"smiles": "COCCNC(=O)c1onc(CSc2cccc(C)c2)c1C(=O)O", "inhibition": "5.73% (inactive)"}, {"smiles": "O=C(CN1C(=O)NC2(CCCCCC2)C1=O)NCc1cccs1", "inhibition": "-3.2% (inactive)"}, {"smiles": "Cc1ccc(Sc2cc(N3CCOCC3)nc(-c3ccccc3)n2)cc1", "inhibition": "-0.14% (inactive)"}, {"smiles": "O=C(c1cncc(Br)c1)N1CCN(c2ccc([N+](=O)[O-])cc2)CC1", "inhibition": "0.95% (inactive)"}, {"smiles": "COC(=O)C(NC(=O)c1ccc(OC)cc1)(Nc1ncc(S(=O)(=O)c2ccc([N+](=O)[O-])cc2)s1)C(F)(F)F", "note": "(centres undefined)", "inhibition": "0.75% (inactive)"}, {"smiles": "CN(CC(=O)Nc1ccc(S(=O)(=O)N2CCCC2)cc1)Cc1ccc(Cl)c(Cl)c1", "inhibition": "1.24% (inactive)"}, {"smiles": "Cc1ccsc1C(=O)N/N=C/c1ccc([N+](=O)[O-])cc1", "inhibition": "1.67% (inactive)"}, {"smiles": "Cc1ccc(S(=O)(=O)NNC(=O)Nc2cccc3ccccc23)cc1", "inhibition": "1.93% (inactive)"}, {"smiles": "CCOc1ccc(NC(=S)NC(=O)/C=C/c2ccc(OC)cc2)c([N+](=O)[O-])c1", "inhibition": "0.55% (inactive)"}, {"smiles": "Cc1ccc(CC(=O)Nc2ccc(OC(F)F)c(Cl)c2)cc1C", "inhibition": "1.54% (inactive)"}, {"smiles": "Cc1ccc(S(=O)(=O)N2CCN(CC(=O)N/N=C/c3ccc(Br)s3)CC2)cc1", "inhibition": "-1.25% (inactive)"}]}]}
